Measurements reported in ChEMBL document CHEMBL4513216, “Probing the Open Global Health Chemical Diversity Library for Multistage-Active Starting Points for Next-Generation Antimalarials” (ACS Infect Dis, 2020).
About 8,600 (12%) of roughly 69,000 compounds showed an effect of 50% or more. Only a selection was taken, and strong results are over-represented in it overall.

The molecules below were run on Plasmodium berghei (assay: Screen against P. berghei liver stage (PbLuc), transformed with Luciferase, at 10uM). Conditions: tested at 10 uM.
Type: functional, HepG2

SMILES	INHIBITION [%]
CCC[C@H]1CN(Cc2ccc3c(c2)OCCO3)C[C@@H]1NC(=O)COC	37.6
O=C(CCc1nccs1)N1CCN(c2ncccn2)CC1	26.1
Cc1c[nH]c(CN2CCOC(c3ccc(Cl)c(Cl)c3)C2)c(C)c1=O (centres undefined)	19.8
COc1ccc(-c2n[nH]cc2CN(C)Cc2nnc(C)o2)c(F)c1	23.8
CN1CCO[C@@H]2CN(S(=O)(=O)c3cccs3)CC[C@@H]2C1	28.5
O=C(CN1CCSC(c2ccccc2)C1)NCc1ccccn1 (centres undefined)	31.9
CC(C)c1ccc(O)c(C(=O)NC2CCN(c3ncccn3)CC2)c1	0.643
O=C(NCc1cccs1)[C@@H]1CC[C@@H]2[C@@H](CCN2c2ncccn2)O1	3.25
COc1c(CNCCC(=O)NC2CCCCC2)c(C(C)C)nn1C	-7.81
c1cc(CO[C@@H]2CC[C@H]3[C@H]2OCCN3Cc2ccoc2)ccn1	55.7
CCCn1nccc1-c1cc(C2CCN(S(C)(=O)=O)CC2)ccn1	55.6
CCOC(=O)N1CCN(CC(=O)Nc2ccc(F)cc2Cl)CC1	25.6
Cc1nn(C)c2ncnc(NCc3nncn3C3CCCCC3)c12	-58.1
CCC1CN(C)c2ccccc2CN1C(=O)c1c[nH]c(=O)cc1C (centres undefined)	28.7
Cc1ccoc1C(=O)NCc1ccnc(OCC(F)(F)F)c1	-23.593
O=C(NCc1ccc(Cl)cc1)C1=NOC2(CCNC2)C1 (centres undefined)	1.71
NC(=O)C1CN(C(=O)Nc2ccccc2N2CCCCCC2)CCO1 (centres undefined)	-22.7
CCCc1cc(=O)[nH]c(-c2cccc(CN3CCCCCC3)c2)n1	43.9
CN1CCN(C(=O)c2n[nH]c3c2CN(C2CCOC2)CC3)CC1 (centres undefined)	22.3
COc1ccc2c(c1)C1(CCN(Cc3nccs3)CC1)N(C)CC2	51.3
Cc1noc(-c2ccnc(N3CCN(C4CCOCC4)CC3)c2)n1	10.7
OCCN1CCC(CNCc2ccccc2OC(F)(F)F)CC1	4.8
COCC1Cn2nnc(-c3cnn(C)c3)c2CN1Cc1ccc(C)o1 (centres undefined)	-1.12
COc1ccccc1C(=O)N1C[C@@H]2CCCCN(CC(N)=O)[C@@H]2C1	9.05
Cc1ccc(NC(=O)CN2CCOCC2)c(F)c1	28
CCn1cc(Br)c(C(=O)NCc2cnn(C)c2)n1	-13.2
Cc1cc2c(N3CCC(N(C)CCc4cnn(C)c4)CC3)ncnc2s1	51.2
COCC1CC2(CCN(Cc3cccc(C#N)c3)CC2)CN1C(C)C (centres undefined)	-11.2
Cc1nc(C(=O)N2CCN(C(=O)N(C)C)[C@@H]3CS(=O)(=O)C[C@@H]32)cs1	57.8
